Source: PubChem
Most compounds without a hit are left out; they make up all but 5.3% or so of the library.
FMDV inh: High Throughput Screening for Foot and Mouth Disease Virus Antivirals; FMDV antiviral cell-based qHTS; Potency, µM (series often up to 57.9 µM), for inactives: at the highest dose activity change, negative = inhibition, usual class: inhibitors; 410,000 tested, 1.2% active; AID 1159524, 2015; calls by dose curve; tested in HEK293T cells; further: read-out not given here; nearly all actives have a fitted effect of over 45% in size
Vaccinia Venus: qHTS for Stage-Specific Inhibitors of Vaccinia Orthopoxvirus: Venus Reporter Primary qHTS; AID 720580, 2013; 330,000 tested, 0.46% active; Potency, µM (doses to about 36.5 µM), without a hit: at the top dose activity change, negative = inhibition, actives largely listed as inhibitors; Vaccinia virus Venus reporter expression, fluorescence; calls by dose curve; tested in A549 cells; further: nearly all actives have a fitted effect of over 30% in size
Lassa entry inh: qHTS for Inhibitors of binding or entry into cells for Lassa Virus. Lassa virus pseudotype entry inhibition, cell reporter. Potency, µM (top dose mostly 37.9 µM), for inactives: top-dose activity change, negative = inhibition, most hits filed as inhibitors. 300,000 tested, 1.2% active; calls by dose curve; tested in HEK293 cells; further: nearly all actives have a fitted effect of over 50% in size
Vaccinia mCherry: qHTS for Stage-Specific Inhibitors of Vaccinia Orthopoxvirus: mCherry Reporter Primary qHTS | Vaccinia virus mCherry reporter infection, fluorescence | Potency, µM (doses to about 36.5 µM), inactives show at the highest dose activity change, negative = inhibition, most hits filed as inhibitors | 310,000 tested, 0.63% active | AID 720579, 2013; calls by dose curve; tested in A549 cells; further: nearly all actives have a fitted effect of over 35% in size
Marburg entry inh: qHTS for inhibitors of binding or entry into cells for Marburg Virus; Marburg virus pseudotyped entry inhibition, cell reporter; 300,000 tested, 1.8% active; Potency, µM (doses to about 37.8 µM), without a hit: top-dose activity change, negative = inhibition, usual class: inhibitors; AID 540276, 2011; calls by dose curve; tested in HEK293 cells
HCV inh: qHTS Assay for Inhibitors of Hepatitis C Virus (HCV). Huh7.5.1 HCVcc-Cre infection, luciferase reporter, 44 h. Potency, µM (series often up to 41.8 µM), for inactives: top-dose activity change, negative = inhibition, actives largely listed as inhibitors. 340,000 tested, 3.4% active. AID 651820, 2012; active means well fitted inhibition curve with a large enough effect; inconclusive means small, poorly fitted or top-dose-only effect, or another doubt; inactive means no such curve, though single readings can be large or run the other way
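Reporter virus HCVcc-Cre (~0.5 moi) infects cells exposed to compound; seeding density 1,000 cells/well with 4 h settling beforehand. Luminescence, 15 sec read, taken 44 h post-infection following a 15 min RT substrate incubation.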
* hit, by the source's call; i = inactive; ? = inconclusive; . = no result shown; [ ] = another dose, or the depositor's remark. On the % scale 0 is the no-effect control and ±100 the full control effect; potency means the concentration at half of the fitted maximal effect.

SMILES	FMDV inh	Vaccinia Venus	Lassa entry inh	Vaccinia mCherry	Marburg entry inh	HCV inh
CCOc1ccccc1NC(=O)c1nnn(-c2ccc3c(c2)OCCO3)c1N	-5.3%	-28.1%	0.2%	?	?	?
COc1ccc(NC(=O)c2cc3c(-c4ccc(OC)c(OC)c4)nn(C)c3s2)cc1OC	-24.6%	.	13µM*	.	13µM*	?
CCOC(=O)c1csc(NC(=O)c2ccc(OC)c(OC)c2)n1	.	-24.5%	-9.4%	i	?	?
O=C1NC(=O)N(c2ccc3c(c2)OCO3)C(=O)/C1=C/c1cccs1	28.2µM*	20.1%	?	i	?	25.8%
CCOC(=O)c1c(-c2ccccc2)oc2ccc(OC(C)C(=O)O)cc12 (configuration not stated)	-13.5%	8.4%	29.9%[46.1 µM]	i	12.4%[46.1 µM]	11.0%
COc1cc2c(cc1OC)CN(c1ccc(-c3ccccc3OC)nn1)CC2	35.5µM*	1.0%	?	-19.1%	?	?
Cc1nc(N)nc(N)c1-c1ccc(Cl)c(Cl)c1	-23.4%	1µM*	1µM*	1µM*	?	?
CCC[C@H](CN[C@@H](CNC)[C@H](C)O)NCCc1ccc(OC)cc1	22.1%	-16.4%	.	i	.	-15.2%
COc1ccc2c(c1)oc(=O)c1c3ccccc3[nH]c21	0.2%	.	.	.	.	3.55µM*
COc1ccc(N2CCN(C(=O)c3cc(NC(C)=O)c4c(c3)ncn4CCc3ccccn3)CC2)cc1	-3.2%	-4.7%	.	i	.	.
Cn1ncc(Cl)c1C(=O)N1CCN(c2ccccc2)CC1	-5.3%	.	.	.	.	19.4%
Cc1ccc(NC(=O)Nc2cccc(F)c2)nc1	70.9%	.	.	.	.	-10.3%
Cc1cccc(C)c1N=C1NN=C(c2ccccc2F)CS1	-19.9%	-15.0%	-0.1%	-2.6%	?	?
On1onc2c3cc(-c4ccccc4)nc3ccc21	23.7%	?	?	3.16µM*	?	2.24µM*
CCc1nc(C)cn1S(=O)(=O)c1ccc([N+](=O)[O-])cc1	-14.5%	-3.9%	11.3%	-15.3%	-11.2%[46.1 µM]	?
Cc1ccccc1NC(=O)COC(=O)C1(C)CC1(Cl)Cl (configuration not stated)	27.1%	-9.3%	18.9%	0.8%	-1.8%[46.1 µM]	11.6%
CCc1ccc(NCc2cc3cc4c(cc3n(CC(=O)Nc3ccc(C)cc3)c2=O)OCO4)cc1	21.2%	2.0%	13.6%[46.1 µM]	-8.7%	.	.
CCc1ccccc1N1C(=O)CN(Cc2cc(OC)c(OC)c(OC)c2)C1=S	-29.0%	1.8%	?	-4.4%	?	31.6µM*
Cc1cnc(SCC2CCCO2)nc1C1CCCN(C(=O)c2ccc(S(N)(=O)=O)cc2)C1 (configuration not stated)	5.4%	0.0%	.	-14.6%	.	.
Cc1ccc(C)c(-n2c3nc(=O)n(C)c(=O)c-3cc3ccccc32)c1	-17.5%	.	.	.	.	-23.7%
Cc1ccc(S(=O)(=O)N2CCN(C(=O)COC(=O)c3nc(Cl)ccc3Cl)CC2)c(C)c1	-9.7%	.	.	.	.	-3.8%
CCOC(=O)N1CCC(NC(=O)c2cnn(-c3cccc(F)c3)c2-n2cccc2)CC1	?	-9.9%	-0.8%[46.1 µM]	-4.9%	.	.
CC(Nc1ccc2c(c1)OCCO2)C(=O)N1c2ccccc2CC1C (configuration not stated)	-27.3%	-14.0%	8.91µM*	-19.6%	-1.6%[46.1 µM]	-9.3%
COc1cc(/C=N/N(C)c2ccccc2)ccc1O	43.8%	-20.2%	-0.8%	-25.3%	?	?
CCCCc1ccc(Nc2ncnc3nc[nH]c23)cc1	19.3%	-29.0%	.	10µM*	.	5.6%
SMILES	FMDV inh	Vaccinia Venus	Lassa entry inh	Vaccinia mCherry	Marburg entry inh	HCV inh
Cc1ccc(-c2cc(C(=O)NCCCN3CCCC3)c3ccccc3n2)cc1C	-14.6%	-20.7%	?	i	11.2µM*	22.4µM*
Nc1cc(C(=O)OCC(=O)N2CCC(Cc3ccccc3)CC2)ccc1Cl	-18.1%	.	.	.	.	0.0%
CCCCC(=O)NCCNc1nc2c(c(=O)n(C)c(=O)n2C)n1Cc1ccc(F)cc1	-28.7%	?	9.2µM*	i	?	-13.2%
COc1ccc(C(=O)Nc2nc3ccccc3s2)c(OC)c1	0.126µM*	-13.6%	?	1.2%	?	-8.2%
CCN(CC)CCCN(C(=O)c1cccs1)c1nc(-c2ccc(OC)cc2)cs1	-13.7%	.	?	.	?	11.2µM*
CC(OC(=O)Cc1ccsc1)C(=O)Nc1ccc(Cl)cn1 (configuration not stated)	-17.1%	-13.8%	12.0%	-26.0%	-6.9%	22.4µM*
COCCNC(=O)c1cc(-c2ccc(-c3ccccc3)cc2)nc2ccccc12	14.1%	-18.7%	?	?	?	10µM*
CC(=O)c1cccc(NC(=O)c2nc(-c3ccccc3)n(-c3ccccc3C)n2)c1	-25.2%	-4.0%	-3.3%[46.1 µM]	-9.9%	-1.8%[46.1 µM]	.
CCOC(=O)c1ccc(N2C(=O)c3n[nH]c(-c4ccco4)c3C2c2cccc([N+](=O)[O-])c2)cc1 (configuration not stated)	35.5µM*	?	?	?	5.01µM*	11.2µM*
CCn1c(C(=O)NCc2ccc(OC(C)C)cc2)cc2oc3ccccc3c21	-14.8%	5.7%	.	-9.3%	?	.
COc1ccc2nc(NC(=O)C3CCCN(S(=O)(=O)c4cccs4)C3)sc2c1 (configuration not stated)	0.0%	?	?	.	?	12.6µM*
Clc1ccc(OCCCN2CCCCC2)c(Br)c1	25.9%	-12.3%	?	-12.8%	14.6µM*	?
O=C(CN1C(=O)c2ccccc2S1(=O)=O)Nc1cc(S(=O)(=O)N2CCOCC2)ccc1N1CCOCC1	.	-12.5%	.	-12.5%	.	.
COc1ccc(C2CC(c3ccccc3)n3nnnc3N2)cc1 (configuration not stated)	13.5%	.	-8.9%	.	-2.2%	6.0%
COc1ccc(C(C)C)cc1S(=O)(=O)NCCc1c(C)[nH]c2c(Cl)cccc12	64.5%	-21.6%	-23.5%[46.1 µM]	-22.9%	?	.
COc1ccc(C(=O)Nc2ccccc2Cc2ccccc2)c(OC)c1	-4.1%	-29.7%	-19.5%	?	5.3%	10µM*
Cc1ccc(CNC(=O)[C@H](C)[C@H]2C[C@]2(C)[C@H](NC(=O)OCc2ccccc2)c2ccccc2)o1	-10.5%	?	-20.2%	i	10.3µM*	-10.2%[8.37 µM]
O=C(Nc1ccc(Cl)cc1F)C1CC(=O)N(Cc2ccco2)C1 (configuration not stated)	-13.7%	-5.3%	5.3%	i	23.1%	1.2%
O=C(CCNC(=O)N1CC(=O)Nc2ccccc21)NCc1ccccc1	-14.5%	-4.9%	.	-6.5%	.	.
COC(=O)CNC(=O)C(=O)OC	11.2%[6.7 µM]	-10.7%[3.33 µM]	.	-14.6%[3.33 µM]	.	.
